Laboratory results reported in PubChem BioAssay (NCATS).
Records with an inconclusive call do not appear. Values without a mark were called inactive. The source made the active and inactive calls. The call rests on the fitted dose curve; in most records, active means well fitted curve in the direction sought with a large enough effect; inconclusive means small, poorly fitted or top-dose-only effect, or another doubt; inactive means no such curve, though single readings can be large; an effect the other way counts as inactive or inconclusive.

Experiments:
[1] = qHTS of pediatric cancer cell lines to identify multiple opportunities for drug repurposing: Primary screen for BT-12 cells (AID 1347101); further: nearly all actives have a fitted effect of over 25% in size; further: potency means the concentration at half of the fitted maximal effect
How it was run: (§1)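 Cells (500-1,000/well) rested 5 h, then received compounds for 48 h; metabolically active cells were measured by CellTiter-Glo luminescence. Final concentrations spanned up to 46 µM (MIPE, 11-point) or 0.59 nM-46 µM (NPC, 8-point) in primary screens, 11-point in follow-ups.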

[2] = qHTS of pediatric cancer cell lines to identify multiple opportunities for drug repurposing: Primary screen for Rh18 cells (AID 1347102); further: nearly all actives have a fitted effect of over 65% in size; further: potency means the concentration at half of the fitted maximal effect
How it was run: (§2)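 Cells (500-1,000/well) in growth media were settled 5 h at 37 degrees C, then given compounds for 48 h. Viability was read as CellTiter-Glo luminescence. Primary runs used MIPE at 11 points (0.78 nM-46 µM) and NPC at 8 points (0.59 nM-46 µM); follow-ups used 11 points.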

[3] = qHTS of pediatric cancer cell lines to identify multiple opportunities for drug repurposing: Primary screen for OHS-50 cells (AID 1347103); further: nearly all actives have a fitted effect of over 40% in size; further: potency means the concentration at half of the fitted maximal effect
How it was run: as §1

[4] = qHTS of pediatric cancer cell lines to identify multiple opportunities for drug repurposing: Primary screen for RD cells (AID 1347104); further: nearly all actives have a fitted effect of over 55% in size; further: potency means the concentration at half of the fitted maximal effect
How it was run: (§3)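 Phenotypic viability qHTS, 48 h compound exposure, CellTiter-Glo luminescence read-out; multi-concentration dosing so that potency and efficacy derive directly from the primary screen's curves.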

[5] = qHTS of pediatric cancer cell lines to identify multiple opportunities for drug repurposing: Primary screen for MG 63 (6-TG R) cells (AID 1347105); further: nearly all actives have a fitted effect of over 50% in size; further: potency means the concentration at half of the fitted maximal effect
How it was run: as §3

[6] = qHTS of pediatric cancer cell lines to identify multiple opportunities for drug repurposing: Confirmatory screen for NB1643 cells (AID 1347109); further: nearly all actives have a fitted effect of over 45% in size; further: potency means the concentration at half of the fitted maximal effect
How it was run: as §2

[7] = qHTS of pediatric cancer cell lines to identify multiple opportunities for drug repurposing: Confirmatory screen for SK-N-MC cells (AID 1347111);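 further: potency means the concentration at half of the fitted maximal effect; cells exposed to compound for 48 h before the readout; nearly all actives have a fitted effect of over 70% in size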
How it was run: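 Metabolically active cells were quantified by ATP-dependent luminescence (CellTiter-Glo, 15 min at room temperature) following 48 h treatment. Cells had been plated at 500-1,000 per well and settled for 5 h beforehand.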

[8] = qHTS of pediatric cancer cell lines to identify multiple opportunities for drug repurposing: Confirmatory screen for LAN-5 cells (AID 1347113); further: nearly all actives have a fitted effect of over 65% in size; further: potency means the concentration at half of the fitted maximal effect
How it was run: as §2

[9] = qHTS of pediatric cancer cell lines to identify multiple opportunities for drug repurposing: Confirmatory screen for SJ-GBM2 cells (AID 1347116); further: nearly all actives have a fitted effect of over 60% in size; further: potency means the concentration at half of the fitted maximal effect
How it was run: (§4)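 Viability measured as metabolically active cells via CellTiter-Glo luminescence following 48 hours of compound exposure, 11-point dilutions in confirmatory testing. 500-1,000 cells/well plated 5 hours before dosing; controls were DMSO and 2.3 µM bortezomib.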

[10] = qHTS of pediatric cancer cell lines to identify multiple opportunities for drug repurposing: Confirmatory screen for BT-37 cells (AID 1347117); details: BT-37 pediatric cancer cells, viability; activity change, negative = cytotoxic: at 45.9 µM (top of the series); further: nearly all actives have a fitted effect of over 55% in size; further: potency means the concentration at half of the fitted maximal effect
How it was run: as §2

[11] = qHTS of pediatric cancer cell lines to identify multiple opportunities for drug repurposing: Confirmatory screen for TC32 cells (AID 1347118);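 further: potency means the concentration at half of the fitted maximal effect; cells exposed to compound for 48 h before the read; nearly all actives have a fitted effect of over 65% in size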
How it was run: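 Luminescent ATP read-out (CellTiter-Glo) of metabolically active TC32 cells after 48 h exposure. Concentration-response curves came from 11-point (MIPE, 0.78 nM–46 µM) or 8-point (NPC, 0.59 nM–46 µM) primary titrations; follow-up used 11 points.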

[12] = qHTS of pediatric cancer cell lines to identify multiple opportunities for drug repurposing: Confirmatory screen for MG 63 (6-TG R) cells (AID 1347119); further: nearly all actives have a fitted effect of over 55% in size; further: potency means the concentration at half of the fitted maximal effect
How it was run: as §2

[13] = qHTS of pediatric cancer cell lines to identify multiple opportunities for drug repurposing: Primary screen for Rh41 cells (AID 1347108); further: nearly all actives have a fitted effect of over 70% in size; further: potency means the concentration at half of the fitted maximal effect;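 on activity change, negative = cytotoxic: luminescence drop marks cytotoxic hits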
How it was run: as §3

[14] = qHTS of pediatric cancer cell lines to identify multiple opportunities for drug repurposing: Confirmatory screen for A673 cells (AID 1347110);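 further: potency means the concentration at half of the fitted maximal effect; cells exposed to compound for 48 h before the viability read; nearly all actives have a fitted effect of over 65% in size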
How it was run: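 Concentration-response curves came straight from titrations: 11 points (0.78 nM to 46 µM) for MIPE and several concentrations (0.59 nM to 46 µM) for NPC in primary, 11 points in follow-up. Readout: ATP luminescence at 48 h.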

[15] = qHTS of pediatric cancer cell lines to identify multiple opportunities for drug repurposing: Confirmatory screen for DAOY cells (AID 1347114); further: nearly all actives have a fitted effect of over 65% in size; further: potency means the concentration at half of the fitted maximal effect
How it was run: as §4

[16] = qHTS of pediatric cancer cell lines to identify multiple opportunities for drug repurposing: Primary screen for Rh30 cells (AID 1347107); further: nearly all actives have a fitted effect of over 75% in size; further: potency means the concentration at half of the fitted maximal effect
How it was run: as §2

[17] = qHTS of pediatric cancer cell lines to identify multiple opportunities for drug repurposing: Confirmatory screen for NB-EBc1 cells (AID 1347115);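 further: cells exposed to compound for 48 h before the viability read; nearly all actives have a fitted effect of over 45% in size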; further: potency means the concentration at half of the fitted maximal effect
How it was run: as §2

[18] = qHTS of pediatric cancer cell lines to identify multiple opportunities for drug repurposing: Confirmatory screen for control Hh wild type fibroblast cells (AID 1347121); further: nearly all actives have a fitted effect of over 70% in size
How it was run: as §2

[19] = qHTS of pediatric cancer cell lines to identify multiple opportunities for drug repurposing: Confirmatory screen for BT-12 cells (AID 1347112); further: nearly all actives have a fitted effect of over 55% in size; further: potency means the concentration at half of the fitted maximal effect
How it was run: as §2

For FC(F)c1nc2ccccc2n1-c1nc(N2CCOCC2)nc(N2CCOCC2)n1, the Potency [1] was 1.22 µM (active), the Potency [2] was 0.935 µM (active) and the Potency [3] was 0.0769 µM (active). The Potency [4] was 0.418 µM (active), the Potency [5] was 0.187 µM (active) and the Potency [6] was 1.47 µM (active). For the same compound, the Potency [7] was 0.737 µM (active), the Potency [8] was 1.47 µM (active) and the Potency [9] was “inactive”. For the same compound, the Potency [10] was 1.47 µM (active), the Potency [11] was 0.928 µM (active) and the Potency [12] was 0.928 µM (active).
With C=CC(=O)N1CCc2ccc(-n3c(=O)ccc4cnc5ccc(-c6cnn(C)c6)cc5c43)cc21 the Potency [1] was 6.11 µM (active), the Potency [2] was 8.33 µM (active) and the Potency [3] was 8.63 µM (active). For the same compound, the Potency [4] was 4.69 µM (active), the Potency [5] was 2.96 µM (active) and the Potency [13] was 3.72 µM (active). The Potency [6] was 2.93 µM (active), the Potency [14] was 14.7 µM (active) and the Potency [7] was 5.22 µM (active). For the same compound, the Potency [8] was 2.93 µM (active), the Potency [15] was 9.27 µM (active) and the Potency [9] was 9.27 µM (active). For the same compound, the Potency [10] was 4.65 µM (active) and the Potency [11] was 5.22 µM (active).
In the case of COc1cc(C[C@@H](CO)[C@H](CO)Cc2ccc(O)c(OC)c2)ccc1O, the Potency [1] is reported as 10.9 µM (active), the Potency [2] is reported as 4.18 µM (active) and the Potency [3] is reported as 9.68 µM (active). For the same compound, the Potency [4] was 0.526 µM (active), the Potency [5] was 0.935 µM (active) and the Potency [16] was 0.469 µM (active). For the same compound, the Potency [13] was 0.935 µM (active), the Potency [6] was “inactive” and the Potency [7] was 8.27 µM (active). The Potency [17] was “inactive”, the Potency [10] was “inactive” and the Potency [11] was 9.27 µM (active). For the same compound, the Potency [12] was “inactive” and the Potency [18] was “inactive”.
In the case of O=C1NC(=O)[C@@H](c2cn3c4c(cccc24)CCC3)[C@H]1c1c[nH]c2ccccc12, the Potency [1] is reported as 2.17 µM (active), the Potency [2] is reported as “inactive” and the Potency [3] is reported as 0.863 µM (active). For the same compound, the Potency [4] was 0.235 µM (active), the Potency [16] was “inactive” and the Potency [14] was 2.33 µM (active). For the same compound, the Potency [7] was 0.928 µM (active), the Potency [15] was 2.08 µM (active) and the Potency [10] was 1.85 µM (active). The Potency [11] was 0.827 µM (active) and the Potency [12] was 1.17 µM (active).
For CC[C@H]1OC(=O)[C@H](C)[C@@H](O[C@H]2C[C@@](C)(OC)[C@@H](O)[C@H](C)O2)[C@H](C)[C@@H](O[C@@H]2O[C@H](C)C[C@H](N(C)C)[C@@H]2O)[C@](C)(OC)C[C@@H](C)C(=O)[C@H](C)[C@@H](O)[C@]1(C)O, the Potency [1] was “inactive”, the Potency [2] was “inactive” and the Potency [3] was “inactive”. For the same compound, the Potency [4] was “inactive”, the Potency [5] was “inactive” and the Potency [13] was “inactive”.
For COc1cc(O)c2c(c1)C1OC1C[C@H](O)[C@H](O)C(=O)C=CC[C@H](C)OC2=O (stereo partly drawn), the Potency [1] was 13.7 µM (active), the Potency [2] was 16.6 µM (active) and the Potency [3] was 19.3 µM (active). For the same compound, the Potency [4] was 2.35 µM (active), the Potency [5] was 18.7 µM (active) and the Potency [13] was 11.8 µM (active). The Potency [6] was 4.65 µM (active), the Potency [14] was 11.7 µM (active) and the Potency [7] was 9.27 µM (active). The Potency [8] was 7.37 µM (active), the Potency [15] was 16.5 µM (active) and the Potency [17] was 5.85 µM (active). The Potency [9] was 5.85 µM (active), the Potency [10] was 14.7 µM (active) and the Potency [11] was 9.27 µM (active). The Potency [12] was 5.85 µM (active).
With CC(C)(N)c1ccc(-c2nc3ccccc3nc2-c2ccccc2)cc1 the Potency [1] was 24.3 µM (active), the Potency [2] was 20.9 µM (active) and the Potency [3] was 7.69 µM (active). For the same compound, the Potency [4] was 16.6 µM (active), the Potency [5] was 23.5 µM (active) and the Potency [13] was 10.5 µM (active). For the same compound, the Potency [6] was 26.1 µM (active), the Potency [14] was 2.93 µM (active) and the Potency [7] was 0.465 µM (active). For the same compound, the Potency [8] was 0.465 µM (active), the Potency [15] was “inactive” and the Potency [17] was “inactive”. The Potency [10] was 18.5 µM (active) and the Potency [11] was 1.47 µM (active).
In the case of C#CCC(Cc1cnc2nc(N)nc(N)c2n1)c1ccc(C(=O)N[C@@H](CCC(=O)O)C(=O)O)cc1 (stereo partly drawn), the Potency [1] is reported as 0.0485 µM (active), the Potency [2] is reported as “inactive” and the Potency [3] is reported as 0.109 µM (active). For the same compound, the Potency [4] was 0.0743 µM (active), the Potency [16] was “inactive” and the Potency [13] was “inactive”. For the same compound, the Potency [6] was “inactive”, the Potency [14] was 0.0657 µM (active) and the Potency [7] was 0.0522 µM (active). For the same compound, the Potency [19] was 0.104 µM (active), the Potency [8] was “inactive” and the Potency [15] was 0.117 µM (active). For the same compound, the Potency [17] was 0.369 µM (active), the Potency [11] was 0.0414 µM (active) and the Potency [12] was “inactive”. The Potency [18] was “inactive”.
With CC(C)N1[N]C(=C2C=c3cc(O)ccc3=N2)c2c(N)ncnc21 the Potency [1] was 0.485 µM (active), the Potency [2] was 5.9 µM (active) and the Potency [3] was 0.273 µM (active). The Potency [4] was 1.66 µM (active), the Potency [5] was 1.18 µM (active) and the Potency [13] was 1.05 µM (active). The Potency [6] was 10.4 µM (active), the Potency [14] was 4.14 µM (active) and the Potency [7] was 2.33 µM (active). The Potency [19] was 13.1 µM (active), the Potency [8] was 2.93 µM (active) and the Potency [15] was 5.22 µM (active). The Potency [17] was 4.14 µM (active), the Potency [9] was 4.14 µM (active) and the Potency [10] was 1.31 µM (active). For the same compound, the Potency [11] was 1.17 µM (active) and the Potency [12] was 0.414 µM (active).
In the case of O=C(C=CC=Cc1ccc2c(c1)OCO2)N1CCCCC1, the Potency [1] is reported as “inactive”, the Potency [2] is reported as “inactive” and the Potency [3] is reported as “inactive”. The Potency [4] was “inactive”, the Potency [5] was “inactive” and the Potency [16] was “inactive”. For the same compound, the Potency [13] was “inactive”, the Potency [14] was 16.5 µM (active) and the Potency [7] was 8.27 µM (active). For the same compound, the Potency [19] was “inactive”, the Potency [15] was “inactive” and the Potency [17] was “inactive”. For the same compound, the Potency [9] was “inactive”, the Potency [10] was “inactive” and the Potency [11] was 10.4 µM (active). The Potency [12] was “inactive” and the Potency [18] was “inactive”.
For CC(=O)N[C@@H]1[C@H](O[C@@H]2c3ccc(c(Cl)c3)Oc3cc4cc(c3O[C@H]3O[C@H](CO)[C@@H](O)[C@H](O)[C@H]3NC(=O)CCCCCCCC(C)C)Oc3ccc(cc3Cl)C[C@H]3NC(=O)[C@H](N)c5ccc(O)c(c5)Oc5cc(O)cc(c5)[C@H](NC3=O)C(=O)N[C@H]4C(=O)N[C@H]3C(=O)N[C@@H]2C(=O)N[C@@H](C(=O)O)c2cc(O)cc(O[C@H]4O[C@H](CO)[C@@H](O)[C@H](O)[C@H]4O)c2-c2cc3ccc2O)O[C@H](CO)[C@@H](O)[C@@H]1O, the Potency [1] was “inactive”, the Potency [2] was “inactive” and the Potency [3] was “inactive”. For the same compound, the Potency [4] was “inactive”, the Potency [5] was “inactive” and the Potency [13] was “inactive”.
